The full list was thinned out, with hits kept by preference.
TDP1 cell CPT: DT40-hTDP1 cell growth loss with CPT; chicken DT40 Tdp1-/-;hTDP1 cells + 20 nM CPT, ATP luminescence, 48 h; Potency, µM (highest dose often 46.2 µM), for inactives: at the highest dose activity change, negative = growth inhibition, actives largely listed as inhibitors; 420,000 tested, 12% active; AID 686979; also: potency is read from the fitted curve at half-maximal effect; nearly all actives have a fitted effect of over 55% in size
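Cell growth measured by CellTiter-Glo luminescence after a minimum 48 h, 37 C compound exposure with 20 nM CPT in Tdp1-knockout DT40 cells stably expressing hTDP1, seeded 400/well; qHTS titration format.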
HT1080 IDH1KD tx: HT-1080 IDH1 knockdown cell toxicity (counter line). 360,000 tested, 2% active. Potency, µM (highest dose often 46.1 µM), for inactives: at the highest dose activity, negative = toxicity, usual class: cytotoxic. HT-1080 IDH1 knockdown viability, ATP luminescence, 48 h;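 also: potency is read from the fitted curve at half-maximal effect; 0% = DMSO wells and -100% = cell-free medium wells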
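Using the IDH1-knockdown HT-1080 line run in the same batch and compound series as the NT line, viability after 48 h at 37 °C was determined by CellTiter-Glo luminescence and expressed as % activity.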
IL1B secr inh: blocks inflammasome-driven IL-1 beta release. 360,000 tested, 4.7% active. THP-1 LPS/ATP IL-1B secretion, AlphaLISA, 16 h; active compounds read low. activity change, % at 57.5 µM; in the data active = activity change below about -50%; inconclusive = mostly about -30% to -49%
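THP-1 cells pretreated 1 hr with compounds (up to 57.5 uM final), then stimulated with LPS (250 ng/mL final) plus ATP (1.25 mM final); secreted IL-1B measured by AlphaLISA after 16 hr, decreased signal indicating inhibition.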
TDP1 cell noCPT: qHTS for Inhibitors of human tyrosyl-DNA phosphodiesterase 1 (TDP1): qHTS in cells in absence of CPT; DT40 Tdp1-/- hTDP1 cells, no CPT, ATP luminescence, 48 h; Potency, µM (series often up to 46.2 µM), for the others: at the top dose activity change, negative = growth inhibition, hits mostly inhibitors; 420,000 tested, 15% active; AID 686978, 2013; also: potency is read from the fitted curve at half-maximal effect; nearly all actives have a fitted effect of over 55% in size
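Camptothecin absent (DMSO only). Human TDP1-complemented DT40 knockout cells, 400 cells/well, 37 °C for minimum 48 hr; ATP measured via CellTiter-Glo, 30 min dark incubation, luminescence.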
ALOX12 inh: ALOX12 (human) lipoxygenase inhibition | P18054 | purified 12hLO, xylenol orange hydroperoxide absorbance | Potency, µM (titrated, usually from 108 µM), for inactives: at the top dose activity change, negative = inhibition, usual class: inhibitors | 580,000 tested, 1.1% active | AID 1671190; also: potency is read from the fitted curve at half-maximal effect
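Purified human 12hLO (150 nM final) in 25 mM Hepes, 0.01% Triton X-100, pH 7.0 was preincubated 15 min at room temperature with compound. Then 40 uM arachidonic acid was added, 30 min. Hydroperoxide was read by Fe-XO absorbance ratio 573/405 nm.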
HT1080NT lethal: kills 2HG-producing HT-1080-NT fibrosarcoma cells. HT-1080-NT fibrosarcoma viability, CellTiter-Glo ATP luminescence, 48 h. Potency, µM (doses to about 46.1 µM), inactives show at the top dose activity, negative = less viability, most hits filed as cytotoxic. 360,000 tested, 1.6% active;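 also: NT is the 2HG producing partner of a matched IDH1 knockdown line; potency is read from the fitted curve at half-maximal effect; 0% = DMSO-treated cells and -100% = media-only wells without cells; nearly all actives have a fitted effect of over 55% in size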
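HT-1080-NT fibrosarcoma cells (2HG-overproducing), 750 cells/well in RPMI with 5% FBS, dosed after 2 h and incubated 48 h at 37C. CellTiter-Glo luminescence normalized to DMSO and no-cell wells; concentration-response curves fitted and classed.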
Active calls of the source: *; u = inconclusive; x = no result given; [ ] = remark or other dose. Unless noted, calls follow the shape of the dose curve; as a rule, active = well fitted curve in the direction sought with a large enough effect; inconclusive = small, poorly fitted or top-dose-only effect, or another doubt; inactive = no such curve, though single readings can be large; an effect the other way counts as inactive or inconclusive. Unless noted, % is scaled to controls: 0 for no effect and ±100 for the full control effect.

SMILES	TDP1 cell CPT	HT1080 IDH1KD tx	IL1B secr inh	TDP1 cell noCPT	ALOX12 inh	HT1080NT lethal
Cc1cc(Cl)ccc1Oc1ccc(S(=O)(=O)N2CCCC2)cn1	x	x	x	x	25%	x
O=C(NNC(=O)C1CCN(S(=O)(=O)c2ccccc2)CC1)c1ccccc1O	7.3µM*	u	136	26µM*	-13%	u
O=C(Nc1nccs1)c1csc(NC2CCCC2)n1	x	x	x	x	60%	x
CCOc1nc(OCC#N)nc(N2CCOCC2)n1	x	x	x	x	22%	x
Cc1cccc(-n2nc(-c3c(C)nc4scc(CC(=O)N5CCCC5)n4c3=O)cc2C)c1	x	x	x	x	5%	x
CCCCCCCCCCCCC	x	x	x	x	17%[176 µM]	x
CN(Cc1ccccc1N1CCCC1)C(=O)c1nn(C)c(=O)c2ccccc12	x	x	x	x	-17%	x
Cc1nn2c(-c3cccnc3)ccnc2c1-c1ccccc1	u	0%	-11	23µM*	-13%	0%
Fc1ccc(-c2csc(=Nc3cccc(C(F)(F)F)c3)n2Cc2ccc3c(c2)OCO3)cc1	13µM*	x	x	13µM*	u	x
CN(Cc1ccccc1)c1nc(N)c([N+](=O)[O-])c(NCc2ccccc2)n1	u	u	-51*	u	-15%	u
CCN(C(=O)CSc1nc(-c2ccc(C(C)C)cc2)no1)c1cccc(C)c1	15µM*	x	x	u	-17%	x
CN(C)c1cccc(-c2cc(Nc3ccc(C(C)(C)C)cc3)ncn2)c1	21µM*	-10%	0	u	6%	-7%
O=C(Nc1ccc(O)cc1)/C(=C\C=C\c1ccccc1)NC(=O)c1ccccc1	u	-1%	-5	16µM*	0%	0%
N#CCCn1nc(-c2ccc(F)cc2)c2ccccc2c1=O	x	x	x	x	7%	x
COCCCN(Cc1cc(OC)c(OC)c(OC)c1)C(=S)Nc1cccc(Cl)c1	u	-5%	-25	9.2µM*	-18%	-3%
CCCCC(=O)OC1CCC2C3CCc4cc(O)ccc4C3CCC12C (stereo not given)	u	u	1	18µM*	u	u
N#CC1=C(SCC(=O)NC2CC2)NC(=O)C(C#N)C12CCCCC2 (stereo not given)	-1%	1%	23	-13%	-4%	10%
O=C(COC(=O)c1cccc(S(=O)(=O)N2CCCCC2)c1)NCc1ccc2c(c1)OCO2	x	x	x	x	1%	x
O=C(CSCCSCC(=O)c1ccccc1)c1ccccc1	x	x	x	x	1%	x
CCNC(=O)NC(=O)COc1ccc(C(=O)c2ccc(F)cc2)cc1	x	x	x	x	-26%	x
COC(=O)Nc1sc2c(c1C(N)=O)CCC(C)C2 (stereo not given)	-4%	15%	-2	-3%	41%	17%
C[C@H]1CN([C@@H](C)CO)C(=O)c2cc(Br)cnc2O[C@@H]1CN(C)C(=O)Nc1ccc(C(F)(F)F)cc1	21µM*	-4%	4	23µM*	-10%	-12%
COC(=O)c1cc(CSC(=N)N)ccc1OCCC(C)C	u	u	-85*	23µM*	u	u
O=c1c(-c2ccccc2)nnc2sc(-c3ccc(Cl)cc3)nn12	x	x	x	x	-17%	x
CCN(CC(=O)Nc1ccc(S(=O)(=O)N2CCOCC2)cc1)Cc1ccccc1	-28%	-2%	-17	-28%	4%	-4%
SMILES	TDP1 cell CPT	HT1080 IDH1KD tx	IL1B secr inh	TDP1 cell noCPT	ALOX12 inh	HT1080NT lethal
CC(=O)N1CCC(C2CCN(Cc3cccc(C)c3)C2)CC1 (stereo not given)	x	x	x	x	61%	x
O=C1CC(N2C(=O)/C(=C/C=C/c3ccccc3)SC2=S)C(=O)N1c1ccccc1 (stereo not given)	13µM*	10%	u	13µM*	-21%	1%
CCCn1c(CN2CCN(c3cccc(Cl)c3)CC2)nc2c1c(=O)n(C)c(=O)n2C	5.8µM*	-21%	25	6.5µM*	u	-4%
Cc1cc(N2CCN(c3cccc(C(F)(F)F)c3)CC2)n2ncnc2n1	u	8%	-12	23µM*	0%	3%
O=CN1CCN(C(=O)Cn2ccc3c(Cl)cccc32)CC1	x	x	x	x	5%	x
Cc1cc(C)n(CCC(=O)N/N=C/c2c(O)ccc3ccccc23)n1	5.8µM*	u	106	4.6µM*	u	u
